The full data set covers some 8,800 targets. This sample favours those with a hit. About 0.5% of all pairs of compound and target were hits. Unmarked numbers belong to inactive results.
What was measured:
Assay in all cases: log2 fold change, soluble protein after heating vs DMSO (PISA); higher = thermal stabilisation; K562 lysate, 10 uM; active = over 0.2 and 3.5 SD of the protein, either way, in both replicates (recomputed)
ibrutinib = compound: C=CC(=O)N1CCC[C@@H](n2nc(-c3ccc(Oc4ccccc4)cc3)c3c(N)ncnc32)C1 [ibrutinib]
Summary of the method: (§1)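 Log-two fold change in thermal stability relative to solvent controls is reported from duplicates. For each sample, crude K562 extract from dounce-homogenised pellets in PBS pH 7.4 with 1 mM MgCl2, at 1 mg/mL protein, was treated with 10 μM compound for 30 min. Aliquots heated for 3 min across 48°C-58°C were pooled, brought to 0.5% NP-40 at 4°C and cleared at 21,000xg for 90 min. The supernatant was quantified by TMTpro 16plex LC-MS/MS with channel sums equalised.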

[1] = compound: CC(=O)c1cnc2ccc(-c3cc(Cl)c(O)c(Cl)c3)nc2c1N[C@H]1CC[C@H](CN(C)C)CC1
Summary of the method: as §1

ralimetinib = compound: CC(C)(C)Cn1c(N)nc2ccc(-c3[nH]c(C(C)(C)C)nc3-c3ccc(F)cc3)nc21 [ralimetinib]
Summary of the method: as §1

[2] = compound: CC(C)(O)CC(=O)NCCn1ccc2ncnc(Nc3ccc(Oc4cccc(C(F)(F)F)c4)c(Cl)c3)c21
Summary of the method: as §1

[3] = compound: CC(C)C1=C2N=C(C=C(N2N=C1)NCC3=CC=CC=C3)NCCCCCCN
Summary of the method: as §1

[4] = compound: CC1=C(C(CC(=O)N1)C2=CC=C(C=C2)C(F)(F)F)C(=O)NC3=C(C=C4C(=C3)C=NN4)F
Summary of the method: as §1

[5] = compound: CC1=C(C2=C(C=C1)C(=O)C3=CC=CC=C3N2CCCN)C
Summary of the method: as §1

[6] = compound: CC1=C(C=C(C=C1)NC(=O)C2=CC(=CC=C2)C(C)(C)C#N)NC3=CC4=C(C=C3)N=CN(C4=O)C
Summary of the method: as §1

[7] = compound: CC1=C(C=C(C=C1)NC(=O)C2=CC(=CC=C2)N(C)C)NC(=O)C3=CC=C(C=C3)O
Summary of the method: as §1

[8] = compound: CC1=CC=C(C=C1)SC2=C3C=C(SC3=CN=C2)C(=O)N
Summary of the method: as §1

[9] = compound: CCCS(=O)(=O)Nc1ccc(F)c(C(=O)c2c[nH]c3ncc(Cl)cc23)c1F
Summary of the method: as §1

barasertib = compound: CCN(CCCOc1ccc2c(Nc3cc(CC(=O)Nc4cccc(F)c4)[nH]n3)ncnc2c1)CCOP(=O)(O)O [barasertib]
Summary of the method: as §1

volasertib = compound: CC[C@@H]1C(=O)N(C)c2cnc(Nc3ccc(C(=O)N[C@H]4CC[C@H](N5CCN(CC6CC6)CC5)CC4)cc3OC)nc2N1C(C)C [volasertib]
Summary of the method: as §1

[10] = compound: CCn1c(C(=O)N(C2CC2)C2CC2)cc2c3c(ncn3C)c(Nc3cc(C)n(C)n3)nc21
Summary of the method: as §1

[11] = compound: CCn1cc(-c2ccnc3[nH]c(-c4cccc(CN(C)C)c4)cc23)c(-c2ccc(NC(=O)N(C)C)cc2)n1
Summary of the method: as §1

[12] = compound: CN1CCC(CNc2ccc3ncc(-c4cccc(OC(F)(F)F)c4)n3n2)CC1
Summary of the method: as §1

saracatinib = compound: CN1CCN(CCOc2cc(OC3CCOCC3)c3c(Nc4c(Cl)ccc5c4OCO5)ncnc3c2)CC1 [saracatinib]
Summary of the method: as §1

sotrastaurin = compound: CN1CCN(c2nc(C3=C(c4c[nH]c5ccccc45)C(=O)NC3=O)c3ccccc3n2)CC1 [sotrastaurin]
Summary of the method: as §1

vemurafenib = compound: CCCS(=O)(=O)Nc1ccc(F)c(C(=O)c2c[nH]c3ncc(-c4ccc(Cl)cc4)cc23)c1F [vemurafenib]
Summary of the method: as §1

[13] = compound: CC[C@@H]1C(=O)N(C)c2cnc(Nc3ccc(C(=O)NC4CCN(C)CC4)cc3OC)nc2N1C1CCCC1
Summary of the method: as §1

UniProt Q07866, sequence (Q07866 whole entry, looked up): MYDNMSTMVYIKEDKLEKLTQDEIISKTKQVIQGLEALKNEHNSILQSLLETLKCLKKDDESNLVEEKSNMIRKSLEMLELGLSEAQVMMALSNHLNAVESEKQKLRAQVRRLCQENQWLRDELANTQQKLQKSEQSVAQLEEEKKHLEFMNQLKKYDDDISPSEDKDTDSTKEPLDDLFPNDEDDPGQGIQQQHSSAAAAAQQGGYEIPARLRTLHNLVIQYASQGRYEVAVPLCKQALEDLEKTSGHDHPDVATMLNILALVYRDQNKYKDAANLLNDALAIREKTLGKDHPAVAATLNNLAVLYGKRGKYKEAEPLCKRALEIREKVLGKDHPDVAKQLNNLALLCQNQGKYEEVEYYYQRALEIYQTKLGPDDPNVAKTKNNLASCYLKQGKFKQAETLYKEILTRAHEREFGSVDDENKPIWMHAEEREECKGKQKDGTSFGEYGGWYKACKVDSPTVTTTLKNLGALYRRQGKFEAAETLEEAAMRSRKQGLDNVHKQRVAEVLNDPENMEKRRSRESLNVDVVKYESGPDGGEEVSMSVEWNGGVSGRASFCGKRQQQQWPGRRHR
UniProt Q16553, sequence (Q16553 whole entry, looked up): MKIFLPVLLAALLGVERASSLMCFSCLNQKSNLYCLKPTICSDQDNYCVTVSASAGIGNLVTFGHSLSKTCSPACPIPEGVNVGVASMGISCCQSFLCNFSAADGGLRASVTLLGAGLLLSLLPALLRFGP
UniProt O60337, sequence (O60337 whole entry, looked up): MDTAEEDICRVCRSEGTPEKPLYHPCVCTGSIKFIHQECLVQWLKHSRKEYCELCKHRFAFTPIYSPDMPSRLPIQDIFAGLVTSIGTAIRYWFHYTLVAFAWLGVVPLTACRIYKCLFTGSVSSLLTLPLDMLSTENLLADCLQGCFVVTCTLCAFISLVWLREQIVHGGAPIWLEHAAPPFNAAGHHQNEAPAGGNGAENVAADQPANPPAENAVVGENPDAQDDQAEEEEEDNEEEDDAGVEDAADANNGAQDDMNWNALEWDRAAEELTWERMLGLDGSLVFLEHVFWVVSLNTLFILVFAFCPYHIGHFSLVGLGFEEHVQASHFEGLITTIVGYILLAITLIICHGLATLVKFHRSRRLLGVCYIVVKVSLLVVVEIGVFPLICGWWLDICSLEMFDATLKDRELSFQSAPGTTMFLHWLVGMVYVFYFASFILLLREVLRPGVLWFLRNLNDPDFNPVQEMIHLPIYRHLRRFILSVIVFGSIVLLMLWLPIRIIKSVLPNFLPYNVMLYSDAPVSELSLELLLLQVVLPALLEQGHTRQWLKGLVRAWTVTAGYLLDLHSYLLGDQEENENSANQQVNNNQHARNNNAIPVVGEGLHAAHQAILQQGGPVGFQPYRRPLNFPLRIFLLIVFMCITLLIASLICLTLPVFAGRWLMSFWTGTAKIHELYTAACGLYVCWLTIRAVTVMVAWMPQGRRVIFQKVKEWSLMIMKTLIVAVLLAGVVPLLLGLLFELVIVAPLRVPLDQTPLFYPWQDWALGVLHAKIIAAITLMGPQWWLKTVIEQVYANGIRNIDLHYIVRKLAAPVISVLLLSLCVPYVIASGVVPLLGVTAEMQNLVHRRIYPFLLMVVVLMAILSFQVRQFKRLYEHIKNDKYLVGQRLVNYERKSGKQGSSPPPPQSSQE
UniProt P27816, sequence (P27816 whole entry, looked up): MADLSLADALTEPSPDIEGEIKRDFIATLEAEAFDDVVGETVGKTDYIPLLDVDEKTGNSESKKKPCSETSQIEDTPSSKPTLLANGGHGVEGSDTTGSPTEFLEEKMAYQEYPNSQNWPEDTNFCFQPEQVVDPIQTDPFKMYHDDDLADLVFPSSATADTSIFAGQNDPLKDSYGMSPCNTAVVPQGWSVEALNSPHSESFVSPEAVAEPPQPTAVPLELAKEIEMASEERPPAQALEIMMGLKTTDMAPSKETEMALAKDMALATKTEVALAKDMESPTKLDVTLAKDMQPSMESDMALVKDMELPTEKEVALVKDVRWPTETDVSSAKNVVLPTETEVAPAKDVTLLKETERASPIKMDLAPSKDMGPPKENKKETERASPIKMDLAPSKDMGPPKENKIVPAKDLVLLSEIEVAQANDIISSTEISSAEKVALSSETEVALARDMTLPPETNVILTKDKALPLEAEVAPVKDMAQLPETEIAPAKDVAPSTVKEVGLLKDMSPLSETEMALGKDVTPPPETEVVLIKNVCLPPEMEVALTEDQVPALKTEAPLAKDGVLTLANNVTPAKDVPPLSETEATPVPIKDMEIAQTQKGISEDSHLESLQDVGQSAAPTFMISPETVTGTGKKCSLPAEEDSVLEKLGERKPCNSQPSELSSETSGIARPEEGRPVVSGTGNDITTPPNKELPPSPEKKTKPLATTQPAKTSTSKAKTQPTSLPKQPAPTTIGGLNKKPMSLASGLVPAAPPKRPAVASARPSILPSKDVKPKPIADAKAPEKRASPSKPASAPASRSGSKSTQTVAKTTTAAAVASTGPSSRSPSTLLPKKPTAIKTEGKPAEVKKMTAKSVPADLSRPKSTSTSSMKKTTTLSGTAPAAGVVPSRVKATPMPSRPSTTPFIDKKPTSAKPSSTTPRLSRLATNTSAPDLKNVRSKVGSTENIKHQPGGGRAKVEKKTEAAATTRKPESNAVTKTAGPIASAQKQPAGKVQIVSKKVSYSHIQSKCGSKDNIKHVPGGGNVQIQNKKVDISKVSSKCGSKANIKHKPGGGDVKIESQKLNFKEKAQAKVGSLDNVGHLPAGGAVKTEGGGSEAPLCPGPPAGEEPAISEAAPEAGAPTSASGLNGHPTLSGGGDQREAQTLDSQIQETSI
UniProt P01116, sequence (P01116 whole entry, looked up): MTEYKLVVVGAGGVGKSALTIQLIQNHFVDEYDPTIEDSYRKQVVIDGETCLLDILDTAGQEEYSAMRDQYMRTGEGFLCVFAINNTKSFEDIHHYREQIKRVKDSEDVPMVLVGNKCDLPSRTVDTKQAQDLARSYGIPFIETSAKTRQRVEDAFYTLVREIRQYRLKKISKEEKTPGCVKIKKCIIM
UniProt Q08380, sequence (Q08380 whole entry, looked up): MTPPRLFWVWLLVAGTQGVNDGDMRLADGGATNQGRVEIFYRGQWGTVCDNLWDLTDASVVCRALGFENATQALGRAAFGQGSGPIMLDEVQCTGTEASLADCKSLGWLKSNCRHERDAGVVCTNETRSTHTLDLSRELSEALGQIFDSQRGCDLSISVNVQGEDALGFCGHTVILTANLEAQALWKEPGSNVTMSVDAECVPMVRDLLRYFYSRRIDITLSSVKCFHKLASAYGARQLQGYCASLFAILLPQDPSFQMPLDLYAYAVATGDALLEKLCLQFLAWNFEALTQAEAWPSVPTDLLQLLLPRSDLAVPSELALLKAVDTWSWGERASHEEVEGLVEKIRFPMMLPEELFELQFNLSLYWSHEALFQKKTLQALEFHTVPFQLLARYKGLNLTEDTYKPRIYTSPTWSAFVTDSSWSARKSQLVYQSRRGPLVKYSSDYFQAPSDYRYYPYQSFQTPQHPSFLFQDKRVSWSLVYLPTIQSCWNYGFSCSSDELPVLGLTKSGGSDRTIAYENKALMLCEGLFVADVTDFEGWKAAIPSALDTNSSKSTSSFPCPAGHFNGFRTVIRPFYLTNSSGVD
UniProt O95396, sequence (O95396 whole entry, looked up): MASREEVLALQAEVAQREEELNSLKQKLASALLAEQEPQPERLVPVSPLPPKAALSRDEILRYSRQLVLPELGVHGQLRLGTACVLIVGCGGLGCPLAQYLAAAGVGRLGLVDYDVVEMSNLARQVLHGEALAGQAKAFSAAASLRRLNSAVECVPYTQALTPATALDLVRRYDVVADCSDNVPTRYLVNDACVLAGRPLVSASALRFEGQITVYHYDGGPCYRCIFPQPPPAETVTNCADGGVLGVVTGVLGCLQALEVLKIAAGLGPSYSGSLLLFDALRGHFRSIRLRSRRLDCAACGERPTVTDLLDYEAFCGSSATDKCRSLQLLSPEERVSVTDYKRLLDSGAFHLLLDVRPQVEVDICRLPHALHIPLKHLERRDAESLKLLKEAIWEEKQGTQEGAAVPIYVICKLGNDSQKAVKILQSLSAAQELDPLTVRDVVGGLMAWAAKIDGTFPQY
UniProt Q14703, sequence (Q14703 whole entry, looked up): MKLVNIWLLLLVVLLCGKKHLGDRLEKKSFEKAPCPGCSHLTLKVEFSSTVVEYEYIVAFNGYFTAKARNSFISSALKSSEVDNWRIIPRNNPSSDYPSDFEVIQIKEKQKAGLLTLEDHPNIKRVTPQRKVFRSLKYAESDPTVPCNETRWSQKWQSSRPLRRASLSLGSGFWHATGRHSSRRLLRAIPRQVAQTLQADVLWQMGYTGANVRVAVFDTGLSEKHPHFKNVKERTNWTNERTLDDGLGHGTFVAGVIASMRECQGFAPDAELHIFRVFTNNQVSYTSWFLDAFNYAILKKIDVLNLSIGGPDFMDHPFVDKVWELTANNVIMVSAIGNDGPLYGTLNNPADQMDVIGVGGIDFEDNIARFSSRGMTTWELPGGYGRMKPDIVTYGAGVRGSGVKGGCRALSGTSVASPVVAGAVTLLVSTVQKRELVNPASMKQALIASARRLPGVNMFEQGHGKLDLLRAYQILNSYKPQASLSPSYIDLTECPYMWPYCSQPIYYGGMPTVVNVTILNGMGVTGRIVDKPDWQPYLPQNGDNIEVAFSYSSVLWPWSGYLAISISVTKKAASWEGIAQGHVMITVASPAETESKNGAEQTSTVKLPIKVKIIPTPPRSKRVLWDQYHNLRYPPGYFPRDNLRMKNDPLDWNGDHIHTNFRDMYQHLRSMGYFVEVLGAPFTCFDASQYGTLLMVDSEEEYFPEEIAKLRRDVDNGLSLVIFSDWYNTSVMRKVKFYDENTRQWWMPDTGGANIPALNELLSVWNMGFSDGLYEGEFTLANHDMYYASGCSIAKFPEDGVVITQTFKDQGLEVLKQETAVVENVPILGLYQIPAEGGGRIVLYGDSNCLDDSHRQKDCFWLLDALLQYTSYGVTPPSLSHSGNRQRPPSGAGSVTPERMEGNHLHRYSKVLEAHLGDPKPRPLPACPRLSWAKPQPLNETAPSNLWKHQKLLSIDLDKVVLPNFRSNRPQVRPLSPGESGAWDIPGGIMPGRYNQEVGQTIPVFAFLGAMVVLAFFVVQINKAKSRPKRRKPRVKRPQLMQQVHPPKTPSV

| Target | log2 fold change (ibrutinib) | log2 fold change [1] | log2 fold change (ralimetinib) | log2 fold change [2] | log2 fold change [3] | log2 fold change [4] | log2 fold change [5] | log2 fold change [6] | log2 fold change [7] | log2 fold change [8] | log2 fold change [9] | log2 fold change (barasertib) | log2 fold change (volasertib) | log2 fold change [10] | log2 fold change [11] | log2 fold change [12] | log2 fold change (saracatinib) | log2 fold change (sotrastaurin) | log2 fold change (vemurafenib) | log2 fold change [13] |
| --- | --- | --- | --- | --- | --- | --- | --- | --- | --- | --- | --- | --- | --- | --- | --- | --- | --- | --- | --- | --- |
| MCUB (UniProt Q9NWR8) | 0.127 | 0.013 | 0.054 | 0.045 | -0.063 | 0.039 | -0.219 | 0.443 (active) | 0.04 | 0.204 | -0.175 | 0.156 | -0.041 | -0.222 | 0 | -0.054 | -0.096 | -0.008 |  |  |
| MLXIP (UniProt Q9HAP2) | 0.045 | 0.007 | -0.006 | -0.035 | 0.028 | -0.033 | -0.015 | -0.015 | -0.011 | -0.015 | 0.013 | 0.019 | -0.041 | 0.028 | -0.045 | 0.093 | 0 | 0.008 | 0.004 | -0.032 |
| MAP4 isoform 5 (UniProt P27816) | 0.172 | 0.027 | -0.1 | -0.166 | 0.03 | 0.048 | 0.019 | 0.012 | 0.082 | 0.047 | -0.035 | -0.038 | 0.044 | -0.266 |  |  | 0.041 | -0.04 | -0.019 | 0.069 |
| KIF21A (UniProt H0YI78) | -0.187 | -0.073 |  |  | -0.006 | 0.107 | 0.017 |  |  | 0.031 | 0.017 | -0.198 | -0.008 |  |  |  | -0.151 |  |  |  |
| LRRIQ1 (UniProt Q96JM4) |  | -0.036 | -0.041 | 0.019 |  |  |  | 0.671 (active) | 0.047 | -0.069 | 0.02 |  | 0.015 | -0.015 |  |  |  | 0.027 | -0.023 |  |
| MBTPS1 (UniProt Q14703) | -0.243 |  | 0.056 | -0.045 | -0.029 |  | -0.041 | 0.008 | 0.048 |  |  | 0.199 |  | 0.003 | 0.211 | -0.185 | -0.031 | -0.014 | 0.247 | 0.034 |
| KRAS (UniProt P01116) |  | 0.006 | -0.023 | 0.063 | -0.008 | -0.037 | 0.018 | -0.048 | 0.07 | -0.058 | 0.019 |  | 0.063 | -0.053 | -0.278 (active) | 0.06 | 0.066 | 0.012 | 0.061 | 0.019 |
| LRRC9 (UniProt Q6ZRR7) |  |  |  |  |  |  |  | 0.042 |  |  |  |  |  |  | -0.25 | 0.131 |  | 0.01 | -0.011 | -0.022 |
| MOCS3 (UniProt O95396) | 0.045 |  | -0.016 | -0.014 | -0.018 | 0.056 | -0.04 | 0.079 | 0.001 |  |  | -0.018 |  | 0.037 | -0.273 | 0.264 | 0.06 | 0.11 | -0.12 | -0.038 |
| MAPKAP1 (UniProt Q9BPZ7) |  |  | -0.019 | 0 | -0.031 | -0.103 | 0.061 | 0.007 | -0.034 |  |  |  |  | 0.005 |  |  | 0.057 | -0.045 |  | 0.031 |
| LY6E (UniProt Q16553) | -0.032 | 0.028 |  |  |  | -0.027 |  |  |  | -0.042 | 0.026 | -0.02 | 0.022 |  | -1.86 (active) | 0.533 |  |  | 0.068 | -0.055 |
| LRP1 (UniProt Q07954) |  | -0.017 |  |  |  |  |  | 0.378 |  | -0.049 | -0.072 |  | 0.004 |  |  |  |  | -0.043 | 0.15 | -0.163 |
| MAPK3 (UniProt H0YEX6) |  |  |  |  |  | 0.029 |  |  |  |  |  |  |  |  |  |  |  |  |  |  |
| KIFC3 isoform 6 (UniProt Q9BVG8) | 0 |  |  |  | 0.097 |  | -0.231 | 0.193 |  |  |  | 0.025 |  |  | 0.284 | 0.256 | 0.005 | 0.028 | 0.052 | 0.409 |
| MARF1 (UniProt Q9Y4F3) | 0.027 |  | 0.034 | -0.042 | -0.045 | -0.021 | 0.037 | 0.004 | 0.01 |  |  | 0.051 |  | 0.007 | -0.027 | -0.059 | 0.027 | 0 | -0.093 | -0.059 |
| KLC1 isoform 10 (UniProt Q07866) | 0.235 |  |  |  | -0.129 |  |  |  |  |  |  | 0.238 |  |  |  |  |  |  |  | 0.152 |
| MRPL22 (UniProt Q9NWU5) |  | 0.001 | 0.018 | -0.033 | 0.058 | 0.001 |  | -0.017 | 0.051 | 0.069 | 0.001 |  | -0.002 | -0.069 | -0.006 | -0.045 |  | -0.013 |  |  |
| LGALS3BP (UniProt Q08380) |  | 0.061 |  |  | 0 | 1.31 | 0.453 | -0.009 |  | 0 | 0.01 |  | 0.044 |  | 0.168 | 0 | 0.219 | -0.067 | -0.196 | 0.036 |
| MARCHF6 (UniProt O60337) | -0.395 (active) | -0.021 |  |  | -0.012 | 0.014 | 0.101 | 0.004 |  | 0.032 | 0.052 | 0.233 | 0.078 |  | -0.023 | 0.013 | -0.13 | 0.034 | 0.043 | 0.038 |
| LRPPRC (UniProt H7C3W8) |  |  |  |  |  |  |  |  |  |  |  |  |  |  |  |  |  |  | 0.566 |  |
| MDM2 isoform 11 (UniProt Q00987) | -0.071 |  | 0.038 | -0.08 | -0.006 |  |  | -0.074 | 0.076 |  |  | -0.238 |  | -0.03 | 0.024 | -0.038 |  | 0.053 | -0.035 |  |
| KIF18B (UniProt Q86Y91) |  | -0.157 |  |  |  |  | -0.022 | 0 |  | -0.121 | 0.017 |  | -0.046 |  |  |  | 0.04 | 0.106 |  | 0.221 |
